Laboratory results taken from PubChem BioAssay AID1159580 (chemical genetic matrix, 2015).
Values joined by “and” are separate entries in the source; they are usually repeats but may differ in a detail not shown here. Equal entries are not always repeated. About 2,000 (36%) of roughly 5,500 compounds were called active. Another 18% or so got no clear call; they are omitted. Rule as the data show it: active = normalized growth mostly below about 0.91 (no sharp cut-off); inconclusive = no clear call, values can overlap the other calls; inactive = mostly above about 0.92. This is one part of the list.

Experiment: chemical genetic growth profiling, strain panel (AID 1159580);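 also: tested at 20 µM; growth read once vehicle control cultures reached saturation at 30 °C; 1 = growth at the plate median or of vehicle wells; lower values mean less growth of the strain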
Settings: S. cerevisiae deletion strains, growth OD

Measured: normalized growth

C[N+]1(CCCCC[N+]2(C)CCCC2)CCCC1
inactive: locus YAL013W, strain DEP1, active compounds read low 1 and 0.986 | locus YAL021C, strain ccr4, active compounds read low 0.99 | locus YAL026C, strain drs2, active compounds read low 0.995 | locus YAL030W, strain snc1, active compounds read low 1 | locus YAL040C, strain CLN3, active compounds read low 0.976 | locus YBL061C, strain skt5, active compounds read low 0.998 | locus YBR009C, strain hhf1, active compounds read low 1 | locus YBR021W, strain FUR4, active compounds read low 1.01 | locus YBR023C, strain chs3, active compounds read low 0.989 | locus YBR171W, strain sec66, active compounds read low 1 | locus YBR229C, strain ROT2, active compounds read low 1.01 | locus YBR231C, strain swc5, active compounds read low 0.986 | locus YBR279W, strain paf1, active compounds read low 0.993 | locus YCL011C, strain gbp2, active compounds read low 0.993 | locus YCL016C, strain dcc1, active compounds read low 0.993 | locus YCL029C, strain bik1, active compounds read low 1.04 | locus YCL061C, strain MRC1 (second series), active compounds read low 0.994 | locus YCL061C, strain MRC1, active compounds read low 0.995 | locus YCL069W, strain vba3, active compounds read low 1 | locus YCR088W, strain abp1, active compounds read low 0.999 | locus YDL005C, strain med2, active compounds read low 0.983 | locus YDL035C, strain GPR1, active compounds read low 1.01 | locus YDL040C, strain nat1, active compounds read low 0.989 | locus YDL074C, strain BRE1, active compounds read low 1.02 | locus YDL101C, strain DUN1, active compounds read low 1.01 | locus YDL134C, strain PPH21, active compounds read low 1.01 | locus YDL185W, strain tfp1, active compounds read low 1.01 | locus YDL192W, strain arf1, active compounds read low 1.02 | locus YDR001C, strain nth1, active compounds read low 1 | locus YDR069C, strain doa4, active compounds read low 0.995 | locus YDR101C, strain arx1, active compounds read low 1.01 | locus YDR137W, strain rgp1, active compounds read low 1.04 | locus YDR150W, strain NUM1, active compounds read low 1 | locus YDR159W, strain sac3, active compounds read low 0.991 | locus YDR162C, strain NBP2, active compounds read low 1.01 | locus YDR195W, strain ref2 0.922 | locus YDR297W, strain sur2, active compounds read low 1.01 | locus YDR318W, strain mcm21, active compounds read low 1.02 | locus YDR334W, strain swr1, active compounds read low 0.991 | locus YDR335W, strain msn5, active compounds read low 0.991 | locus YDR363W, strain ESC2, active compounds read low 0.985 | locus YDR388W, active compounds read low 1.01 | locus YDR392W, strain spt3, active compounds read low 1.01 | locus YDR502C, strain sam2, active compounds read low 1.01 | locus YEL003W, strain gim4, active compounds read low 0.997 | locus YEL037C, strain rad23, active compounds read low 0.994 | locus YEL061C, strain CIN8 (second series), active compounds read low 0.991 | locus YEL061C, strain CIN8, active compounds read low 1 | locus YER002W, strain NOP16, active compounds read low 1.01 | locus YER015W, strain faa2, active compounds read low 0.993 | locus YER016W, strain bim1, active compounds read low 0.995 | locus YER110C, active compounds read low 1.02 | locus YER111C, strain swi4, active compounds read low 0.983 | locus YER155C, strain BEM2 (second series), active compounds read low 0.996 | locus YER155C, strain BEM2, active compounds read low 0.997 | locus YER167W, strain BCK2, active compounds read low 1 | locus YFR010W, strain ubp6, active compounds read low 0.998 | locus YGL078C, strain dbp3, active compounds read low 1.01 | locus YGL086W, strain mad1, active compounds read low 0.996 | locus YGL167C, strain pmr1, active compounds read low 1 | locus YGL173C, strain kem1, active compounds read low 1 | locus YGL227W, strain vid30, active compounds read low 0.984 | locus YGL240W, strain doc1, active compounds read low 0.988 | locus YGL248W, strain PDE1, active compounds read low 1.02 | locus YGL253W, strain hxk2, active compounds read low 0.987 | locus YGR078C, strain PAC10, active compounds read low 1.02 | locus YGR135W, strain pre9, active compounds read low 1.01 | locus YGR229C, strain SMI1, active compounds read low 1.01 | locus YGR252W, strain gcn5, active compounds read low 1 | locus YHR013C, strain ard1, active compounds read low 0.962 | locus YHR027C, strain rpn1, active compounds read low 0.998 | locus YHR030C, strain SLT2, active compounds read low 1.01 | locus YHR079C, strain IRE1 (second series), active compounds read low 1.02 | locus YHR094C, strain hxt1, active compounds read low 1.01 | locus YHR129C, strain ARP1, active compounds read low 1.01 | locus YHR142W, strain chs7, active compounds read low 0.997 | locus YHR200W, strain rpn10, active compounds read low 1 | locus YIL066C, strain RNR3, active compounds read low 1.01 | locus YIL073C, strain SPO22, active compounds read low 1.05 | locus YIL125W, strain kgd1, active compounds read low 1.02 | locus YIR030C, strain dcg1, active compounds read low 1.01 | locus YJL092W, strain hpr5, active compounds read low 0.997 | locus YJL095W, strain BCK1 (second series), active compounds read low 0.993 | locus YJL095W, strain BCK1, active compounds read low 1.03 | locus YJL115W, strain asf1, active compounds read low 0.988 | locus YJL129C, strain trk1, active compounds read low 0.992 | locus YJL134W, strain LCB3, active compounds read low 1 | locus YJL154C, strain vps35, active compounds read low 0.995 | locus YJL164C, strain tpk1, active compounds read low 0.995 | locus YJL166W, strain qcr8, active compounds read low 0.999 | locus YJL168C, strain set2, active compounds read low 1.01 | locus YJL187C, strain SWE1 (second series), active compounds read low 1.02 | locus YJL187C, strain SWE1, active compounds read low 1
